Sfp PPTase inh = blocks B. subtilis Sfp PPTase activity. 310,000 tested, 3.5% active. Biochemical Sfp PPTase activity, qHTS. Q9F4F7. Potency, µM, for inactives: largest response in the series, negative = inhibition, hits mostly inhibitors;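 further: the enzyme is Sfp with the accession as filed and its product quenches rhodamine fluorescence; 0% = enzyme reaction without inhibitor and -100% = no enzyme wells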
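Sfp 15 nM + cpd, 15 min RT; start w/ rhodamine-CoA 5 uM, BHQ-2-YbbR 12.5 uM (final); 50 mM Hepes pH 7.6, 10 mM MgCl2, 0.01% NP-40, 0.01% BSA; read 525/598 nm at 0 and 30 min.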
12-LOX inh = ALOX12 (human) lipoxygenase inhibition. AID 1671190. 580,000 tested, 1.1% active. Potency, µM (highest dose often 108 µM), for inactives: at the top dose activity change, negative = inhibition, most hits filed as inhibitors. P18054. purified 12hLO, xylenol orange hydroperoxide absorbance
Target sequence (P18054 whole entry, looked up): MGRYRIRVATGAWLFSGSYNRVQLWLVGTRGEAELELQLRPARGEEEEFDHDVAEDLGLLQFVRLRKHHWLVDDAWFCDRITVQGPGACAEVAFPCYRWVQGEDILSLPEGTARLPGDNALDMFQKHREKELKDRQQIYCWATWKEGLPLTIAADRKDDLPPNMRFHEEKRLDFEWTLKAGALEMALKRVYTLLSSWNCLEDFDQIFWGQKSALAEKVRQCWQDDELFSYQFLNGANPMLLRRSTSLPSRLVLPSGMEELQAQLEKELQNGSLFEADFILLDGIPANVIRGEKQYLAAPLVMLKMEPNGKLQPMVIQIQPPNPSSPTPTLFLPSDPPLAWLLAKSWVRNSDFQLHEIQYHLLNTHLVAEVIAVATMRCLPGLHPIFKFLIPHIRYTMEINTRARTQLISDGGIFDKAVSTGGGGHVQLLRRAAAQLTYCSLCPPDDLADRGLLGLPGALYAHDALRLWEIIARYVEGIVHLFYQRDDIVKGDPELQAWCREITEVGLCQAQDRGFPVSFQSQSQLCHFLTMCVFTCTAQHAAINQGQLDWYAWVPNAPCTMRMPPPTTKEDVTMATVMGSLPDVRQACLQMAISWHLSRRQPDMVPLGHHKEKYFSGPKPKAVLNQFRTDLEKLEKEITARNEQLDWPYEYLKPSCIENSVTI
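Hydroperoxide product was detected by ferrous iron/xylenol orange as the 573 to 405 nm absorbance ratio. Arachidonic acid at 40 uM (final) was turned over for 30 min at room temperature by 150 nM human 12hLO, pH 7.0 Hepes buffer, after 15 min compound preincubation.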
PLK1 PBD inh = PLK1 (human) polo-box domain binding inhibition; P53350; Plk1 PBD binding of FITC phosphopeptide, fluorescence polarization; Potency, µM, inactives show max response, negative = inhibition, actives largely listed as inhibitors; 360,000 tested, 2.8% active; further: series mostly up to about 57 µM; nearly all actives have a fitted effect of over 65% in size
VDR inhibitor = inhibitors of human vitamin D receptor; Potency, µM, for the others: max response, negative = inhibition, usual class: inhibitors; 400,000 tested, 0.93% active; VDR-SRC2-3 peptide fluorescence polarization, 2 h; AID 504847
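VDR–SRC2-3 interaction, FP format. Cmpds 23 nl via pintool, brief spin, 2 h ambient incubation.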
* marks the source's active call; other numbers are inactive results; ? = inconclusive; · = no result given; ! = not confirmed by another sample; [ ] = remark or other dose. Sampled rows, rich in hits. Any-hit rate of the full collection: about 4.2%. The call rests on the fitted dose curve; in most records, active means well fitted curve in the direction sought with a large enough effect; inconclusive means small, poorly fitted or top-dose-only effect, or another doubt; inactive means no such curve, though single readings can be large; an effect the other way counts as inactive or inconclusive. Unless noted, on the % scale 0 is the no-effect control and ±100 the full control effect; potency means the concentration at half of the fitted maximal effect.

SMILES	Sfp PPTase inh	12-LOX inh	PLK1 PBD inh	VDR inhibitor
Cc1ccccc1C(=O)NC(=S)Nc1sc2c(c1C#N)CCC(C)C2 (stereo not given)	-23%	?	19µM*	-12%
CC(C)N1CCc2[nH]c(=S)[nH]c(=O)c2C1	45µM*	?	-4%	-9%
Cc1ccc(C2C3=C(CCCC3=O)Nc3nc(SCCC(C)C)[nH]c(=O)c32)o1 (stereo not given)	·	7.9µM*	·	·
CCOC(=O)C1=CC[C@@H](c2ccccc2)N(S(=O)(=O)c2ccc(C)cc2)[C@H]1C#N	·	?	6.7µM*	·
CCc1cccc(CC)c1-n1c(SCC(=O)c2c(N)n(C)c(=O)n(C)c2=O)nnc1-c1cccnc1	9%	-15%	-9%	-2%
O=C(O)CCSc1ccccn1	50µM*	-11%	13µM*	-9%
O=C(Cc1cccc(Cl)c1)N1CCC2(CC1)CCN(Cc1cccs1)c1ccccc1O2	·	-13%	·	·
CC(C)=CCc1cc(-c2oc3cc(O)cc(O)c3c(=O)c2O)ccc1O	·	35µM*	-5%	-2%
CC(=O)N1CCC([C@@H]2CN(Cc3ccc(Br)cc3)C[C@H]2CO)CC1	·	5%	·	·
O=c1cc(C2=CCOCC2)oc2c(-c3cccc4[nH]ccc34)nccc12	·	35µM*	·	·
O=C(Cc1ccccc1[N+](=O)[O-])NCc1ccco1	50µM*	?	-7%	-20%
O=C1NC2=C(C(=O)CCC2)C(c2ccccc2Cl)N1 (stereo not given)	4%	-12%	-9%	5%
COc1ccc(S(=O)(=O)NCc2cc(=O)n(C)c(=O)n2C)cc1F	17%	8%	-9%	19%
COCCCNc1oc(-c2ccccc2OC)nc1C#N	-21%	3%	-7%	-9%
CC(C)c1nc2cccnc2n1C1CCN(C(=O)Cn2cccn2)CC1	·	4%	·	·
c1ccc(-c2nc(N3CCOCC3)sc2-c2ccccc2)cc1	-26%	-3%	-11%	-11%
COc1ccc(NC(=O)c2c[nH]n3c(=O)cc(C4CCN(C(=O)OC(C)(C)C)CC4)nc23)cc1Cl	16%	40µM*	24µM*	-9%
Cn1c(CCN2CCOCC2)nc2cc(NC(=O)c3cccs3)ccc21	19%	7%	-2%	-16%
CO[C@@H]1CO[C@H]2[C@@H]1OC[C@@H]2NC(=O)Nc1cccc(C(F)(F)F)c1	·	28%[176 µM]	·	·
CCCCNc1ccc2c(c1)OC[C@H](Cc1ccccc1)NS2(=O)=O	·	-24%	·	·
FC(F)(F)c1ccc(C2[C@H]3CN(Cc4cccnc4)[C@H](c4ccccc4)C34CC2(c2cccnc2)C4)cc1 (stereo not given in full)	35µM*	8%	-5%	?
Cc1nc2scc(C)n2c(=O)c1S(=O)(=O)NC(C)c1ccccc1 (stereo not given)	13%	21%	19µM*	?
Oc1cccc(-c2nc3ccccc3s2)c1	0%	?	-18%	-6%
C/C(=N\NC(=O)c1cccc(N/N=C(\C)c2ccncc2)c1)c1ccncc1	6%	?	27µM*	-20%
COc1cccc(NC(=O)Cc2c(Cl)cccc2Cl)c1	·	4%	·	·
SMILES	Sfp PPTase inh	12-LOX inh	PLK1 PBD inh	VDR inhibitor
C#CCOCCOCCOCCNc1nc(N2CCN(C(=O)[C@H](Cc3cc4ccccc4[nH]3)n3cc([C@@H](N)C(C)CC)nn3)CC2)nc(N2CCN(C(=O)[C@H](Cc3cc4ccccc4[nH]3)n3cc([C@@H](N)Cc4ccc(O)cc4)nn3)CC2)n1 (stereo not given in full)	50µM*	·	·	·
Cc1ccc(NC(=O)N2CCC(C(=O)Nc3ccc(C)cc3C)CC2)cc1	8%	-2%	-4%	5%
COc1ccc(C(=O)C(C)C(=O)c2ccc(OC)cc2)cc1	·	-29%	·	·
Cc1ccccc1NC(=O)c1nc(S(C)(=O)=O)ncc1Cl	-29%	-27%	?	40µM*
O=C(NC(=S)Nc1ccccc1Cl)c1csnn1	50µM*	?	-13%	?
Cc1ccc(C)c2[nH]c(=O)c(CN(CC3CCCO3)C(=S)NCc3ccco3)cc12 (stereo not given)	-24%	-3%	-16%	-1%
Cc1ccc(NC(=O)Nn2cnnc2)c(C)c1	5%	76%	-11%	-10%
S=c1[nH]nc(-c2ccccn2)n1/N=C/c1ccco1	45µM*	?	-9%	-1%
COC(=O)C1=C(N)Oc2cc(C)n(CCc3ccccc3)c(=O)c2C1c1cccnc1 (stereo not given)	5%	-5%	-5%	3%
COc1cccc(CC(=O)Nc2ccc(S(=O)(=O)Nc3nc(C)cc(C)n3)cc2)c1	5%	-12%	13µM*	?
Cc1ccc(-c2nc3ccccc3c(=O)n2NC(=S)N(C)C)cc1	22µM*	-30%	27µM*	-22%
COCC(=O)Nc1ccc(N2CCCC2)c(S(=O)(=O)Nc2ccccc2OC)c1	·	?	-12%	-11%
NC12NC(=O)C3(O)C4C5CC(C6C5C3C61)C42 (stereo not given)	-27%	-4%	-12%	-3%
COc1cc(/C=C/C(=O)NCc2ccccn2)cc(OC)c1OC	-2%	13%	-4%	11%
